Test [1] addresses T1, Aspartate--tRNA(Asp/Asn) ligase (Mycobacterium tuberculosis (strain ATCC 25618 / H37Rv)) (UniProt P9WFW3).
T1 sequence (whole entry): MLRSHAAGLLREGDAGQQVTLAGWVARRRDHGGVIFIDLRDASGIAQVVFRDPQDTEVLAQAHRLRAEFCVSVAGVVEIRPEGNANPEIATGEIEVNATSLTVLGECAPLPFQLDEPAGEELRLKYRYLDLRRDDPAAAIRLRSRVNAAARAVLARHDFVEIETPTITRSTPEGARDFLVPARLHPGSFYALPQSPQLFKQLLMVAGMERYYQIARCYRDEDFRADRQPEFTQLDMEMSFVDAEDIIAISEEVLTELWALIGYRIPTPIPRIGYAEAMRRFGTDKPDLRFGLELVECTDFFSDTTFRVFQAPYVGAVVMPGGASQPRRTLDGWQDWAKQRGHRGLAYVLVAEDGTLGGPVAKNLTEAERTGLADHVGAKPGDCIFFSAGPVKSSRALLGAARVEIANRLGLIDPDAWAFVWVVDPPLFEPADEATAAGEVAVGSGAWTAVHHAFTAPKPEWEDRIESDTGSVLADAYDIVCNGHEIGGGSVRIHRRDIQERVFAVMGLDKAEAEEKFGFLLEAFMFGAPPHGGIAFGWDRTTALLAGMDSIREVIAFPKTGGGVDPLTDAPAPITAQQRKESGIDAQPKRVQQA
Nature of the test: Assay for Asp RNA synthetase-1 from Mycobacterium tuberculosis. Type of test: functional. Particulars: 30 µM. More on the design: scale not given: direction of the effect not stated beside the values.

In test [2] the target is Shiga toxin 2 (Escherichia coli O157:H7) (UniProt P09385+P09386). Nature of the test: E. coli 0.157:H7 Shiga Toxin SOP - stx2 screening assay. The format is functional. Set-up: scale not given: direction of the effect not stated beside the values. Particulars: 30 µM.

Take `Cc1ccc(CN2CC[C@H]3[C@@H]2CCC(=O)N3CCN2CCCC2)s1`: the Percent Effect in test [1] is 2.78%; in test [2] it was -33.4%.

In the case of `Cc1nc(CNCC2CCCN2c2cccnn2)cs1` (centres undefined), the Percent Effect in test [1] was -0.7%; in test [2] it was 15.4%.

Turning to `Cc1cnn(CC2CCCN2C(=O)c2ccc(C(N)=O)cn2)c1` (centres undefined), the Percent Effect in test [1] was -2.92%; in test [2], 11.5%.

Turning to `COc1cc(S(=O)(=O)N2CCc3ccc(F)cc32)cc(C(=O)O)c1OC`, the Percent Effect in test [1] worked out at 1.4%; in test [2], 2.68%.

Take `CCc1c(C(=O)N2CCN(c3ncccn3)CC2)cnn1C(C)(C)C`: the Percent Effect came out at 3.62% in test [1] and 30.7% in test [2].

Consider `O=S(=O)(Nc1cnn(C2CCOCC2)c1)c1ccc(F)c(F)c1`, for which the Percent Effect in test [1] stood at 3.75%; in test [2] it was 1.76%.

On to `Cc1cccc(-c2nc(CN3CCc4c(ncn4C)C3)no2)c1`, for which the results for the Percent Effect in test [1] and in test [2] were 1.91% and 4.04%, respectively.

With `CC(CNCc1ccncc1)Oc1ccccn1` (centres undefined), the Percent Effect was -2.38% in test [1] and -57% in test [2].

In the case of `COCCN1CCC2(CCN(Cc3nccs3)CC2)C1=O`, the Percent Effect in test [1] was 3.12%; in test [2] it was -8.73%.

For the compound `Cc1ccc(C(=O)NC(CN2CCCC2=O)c2ccccc2)c(=O)[nH]1` (centres undefined), the Percent Effect in test [1] is -6.44%; in test [2], 2.19%.

With `Cc1nc(C)n(CC2CN(CC(=O)Nc3cccnc3)CCO2)n1` (centres undefined), the Percent Effect is -1.48% in test [1] and 2.66% in test [2].

For the compound `CCn1cnnc1C1CCN(C(=O)C(OC)c2ccccc2)CC1` (centres undefined), the results for the Percent Effect in test [1] and in test [2] were -2.71% and 9.67%, respectively.

On to `CCC1(CO)CCCN(c2ncccc2C#N)C1` (centres undefined), for which the Percent Effect is -1.73% in test [1] and -8.75% in test [2].

Consider `CCN(c1ccc(C(=O)NCCCN2CCOCC2)cc1)S(=O)(=O)CC`, for which the Percent Effect was 4.46% in test [1] and -48.2% in test [2].

As for `CC1CN(Cc2nccn2C)CCN1c1ccc2nncn2n1` (centres undefined), the Percent Effect is -6.07% in test [1] and -28.7% in test [2].

In the case of `CCNC(=O)Nc1ccc2c(ccn2CC(=O)N(CC)CC)c1`, the Percent Effect was -3.17% in test [1] and 30.4% in test [2].

In the case of `Cn1cc(C2CC(=O)NC23CCN(c2ncc(F)cn2)CC3)cn1` (centres undefined), the Percent Effect in test [1] is 0.844%; in test [2], -18.9%.
